In PubChem BioAssay AID2185 (Vanderbilt High Throughput Screening Facility, 2009):
Measured potencies and affinities stand elsewhere. Activity calls are given as the source filed them. No rule for the calls is given here.

biological target: Metabotropic glutamate receptor 4 (Rattus norvegicus) (UniProt P31423); experiment: PubChem AID 2185; details: HEK/GIRK cells expressing rat mGluR4, thallium flux PAM; hits give high values
Sequence (P31423 whole entry, looked up): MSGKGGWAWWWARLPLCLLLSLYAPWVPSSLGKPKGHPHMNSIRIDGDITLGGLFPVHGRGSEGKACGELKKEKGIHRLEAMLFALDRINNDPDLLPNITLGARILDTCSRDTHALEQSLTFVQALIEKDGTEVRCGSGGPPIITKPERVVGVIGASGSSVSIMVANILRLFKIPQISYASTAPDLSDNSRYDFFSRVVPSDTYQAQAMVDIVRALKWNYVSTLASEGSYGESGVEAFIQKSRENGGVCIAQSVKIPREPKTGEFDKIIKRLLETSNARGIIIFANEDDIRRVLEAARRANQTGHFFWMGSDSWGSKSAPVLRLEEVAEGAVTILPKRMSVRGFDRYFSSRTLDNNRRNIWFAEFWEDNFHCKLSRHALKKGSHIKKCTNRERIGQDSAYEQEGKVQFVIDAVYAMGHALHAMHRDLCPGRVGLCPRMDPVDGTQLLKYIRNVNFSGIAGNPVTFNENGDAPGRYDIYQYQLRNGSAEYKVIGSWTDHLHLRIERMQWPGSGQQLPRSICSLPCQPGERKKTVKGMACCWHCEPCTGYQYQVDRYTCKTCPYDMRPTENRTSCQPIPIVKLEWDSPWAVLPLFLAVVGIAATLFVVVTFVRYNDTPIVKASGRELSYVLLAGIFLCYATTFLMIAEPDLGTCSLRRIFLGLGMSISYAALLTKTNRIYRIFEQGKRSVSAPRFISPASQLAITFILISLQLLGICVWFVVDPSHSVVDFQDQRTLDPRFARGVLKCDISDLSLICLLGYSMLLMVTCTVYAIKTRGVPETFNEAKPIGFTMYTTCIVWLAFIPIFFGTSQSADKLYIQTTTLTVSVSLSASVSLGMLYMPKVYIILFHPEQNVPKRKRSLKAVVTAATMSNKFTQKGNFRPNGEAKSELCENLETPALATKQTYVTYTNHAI

% glutamate max, inactive:
O=C(Nc1ccc(N2CCCS2(=O)=O)cc1)c1ccccn1 30.1%
COc1cc(NC(=O)c2ccccn2)ncn1 25.5%
O=C(Nc1cccc(C(F)(F)F)n1)c1ccccn1 25.1%
